Hits are enriched below; roughly 11% of the tested compounds scored in any of these assays.
Pf growth 48h = P. falciparum growth inhibition at 48 hours (one generation); P. falciparum luciferase growth in erythrocytes, 48 h; Potency, µM (highest dose often 28.7 µM), actives largely listed as inhibitors; actives 5.9% (n = 310,000)
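Luciferase-expressing parasites in RBCs, 2% Hct / 0.1% parasitemia final; RPMI 1640 + 0.5% Albumax; 37 C, 5% CO2, one generation; luminescence read-out, lower signal = inhibition.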
Pf growth 96h = inhibits malaria parasite growth, 96 h; P. falciparum luciferase reporter growth, 96 h; Potency, µM (doses to about 28.7 µM), actives largely listed as inhibitors; actives 6.9% (n = 320,000); AID 504834
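Infected RBCs, 2% Hct / 0.05% parasitemia final; luciferase-reporter P. falciparum; cpd 96 h, 37 C, 5% CO2; luciferase detection reagent; luminescence.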
AMA1-RON2 inh = disrupts binding of P. falciparum AMA1 to RON2; Potency, µM (highest dose often 58.2 µM), most hits filed as inhibitors; AlphaScreen AMA1-biotinylated RON2 peptide binding; actives 0.2% (n = 360,000); further: nearly all actives have a fitted effect of over 45% in size
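AMA1 (3D7) with his tag at 25 nM final met compounds first, then biotinylated RON2 peptide at 25 nM; detection used donor plus acceptor beads, 10 µg/mL apiece, read by AlphaScreen after 30 min at room temperature.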
HCV inhibitor = HCV inhibition | Huh7.5.1 HCVcc-Cre infection, luciferase reporter, 44 h | Potency, µM (top dose mostly 41.8 µM), most hits filed as inhibitors | actives 3.4% (n = 340,000) | AID 651820
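Cells (1,000/well) were plated 4 h before compound, then infected with HCVcc-Cre virus (~0.5 moi). After 44 h further culture, infection was read as luciferase luminescence following a 15 min substrate incubation at room temperature.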
Large screens that a line does not name were inactive. The call rests on the fitted dose curve; in most records, active means well fitted curve in the direction sought with a large enough effect; inconclusive means small, poorly fitted or top-dose-only effect, or another doubt; inactive means no such curve, though single readings can be large; an effect the other way counts as inactive or inconclusive.

NS(=O)(=O)c1ccccc1	Pf growth 48h inconclusive
CCCNC(=O)C1(C)CCN(Cc2ccc(C)c3ccccc23)C1 (centres undefined)	none (no result: Pf growth 48h, Pf growth 96h, HCV inhibitor)
CCOc1ccc(C2C(C(=O)c3cccs3)=C(O)C(=O)N2CCN2CCOCC2)cc1 (centres undefined)	none
Cc1ccc(NC(=O)c2cc(N3C(=O)C4CC=CCC4C3=O)ccc2N2CCCCC2)cc1 (centres undefined)	Pf growth 96h 15µM, HCV inhibitor inconclusive
O=C(CN1CCN(c2ccc(O)cc2)CC1)Nc1cc(S(=O)(=O)N2CCCCC2)ccc1Cl	Pf growth 96h 9.3µM, HCV inhibitor 10µM
Cc1cccc(C)c1NC(=O)C(c1cc2ccccc2o1)N1CCN(C)CC1 (centres undefined)	none (no result: Pf growth 48h, Pf growth 96h, HCV inhibitor)
COC(=O)c1ccccc1NC(=O)CSc1nnc(-c2ccc(OC)cc2)n1C	Pf growth 48h inconclusive
CN(C)CCn1c2c(c(SCC(=O)N3CCc4ccccc43)nc1=O)CCCC2	Pf growth 96h inconclusive, HCV inhibitor 13µM
CC1Nc2ncnc(N3CCN(c4ccccc4)CC3)c2N(Cc2ccc(Cl)cc2)C1=O (centres undefined)	Pf growth 48h 8.3µM, Pf growth 96h 13µM, HCV inhibitor inconclusive
COc1ccccc1NS(=O)(=O)c1cc(NC(=O)C2CC2)ccc1N1CCOCC1	Pf growth 48h inconclusive, Pf growth 96h 11.7µM (no result: AMA1-RON2 inh, HCV inhibitor)
COc1ccc(NC(=O)N(C)C[C@@H]2OCc3cnnn3CCCC(=O)N([C@@H](C)CO)C[C@H]2C)c(OC)c1	none (no result: Pf growth 48h, Pf growth 96h, HCV inhibitor)
O=C(NN1CCOCC1)c1ccccc1	Pf growth 48h inconclusive
O=C(OCc1ccc(F)cc1)c1ccc2c(c1)-c1ccccc1C2=O	none
O=C(O)COCC(=O)N1CCN(c2cc(C(F)(F)F)nc3ccccc23)CC1	none
CCc1cccc(C)c1NC(=O)CN(C)Cc1ccccc1F	none
CCCC[C@@H]1C[C@H]1[C@@H](NC(=O)c1ccccc1)c1ccccc1C(F)(F)F	Pf growth 48h inconclusive, Pf growth 96h inconclusive, HCV inhibitor inconclusive
N#C/C(=N\Nc1cccc(Cl)c1)C(=O)c1ccccc1	HCV inhibitor inconclusive
O=C(CCCCl)Nc1c2c(nn1-c1ccccc1)CSC2	none
COc1ccccc1NC(=O)c1ccccc1NC(=O)c1ccccn1	Pf growth 96h inconclusive
Cc1ccc(S(=O)(=O)N2[C@@H](c3cccc(Cl)c3)C(C(=O)O)=CC[C@H]2c2cccc(Cl)c2)cc1	Pf growth 48h inconclusive, HCV inhibitor inconclusive
Cc1cccc(/C=N/n2c(C)cc(C)c(C#N)c2=O)c1	Pf growth 48h 5.2µM, Pf growth 96h inconclusive
O=C(CSc1nnc(-c2ccco2)n1Cc1ccco1)Nc1ccccc1	Pf growth 96h inconclusive
CN(C)N1C(N)=C(C#N)C(c2cccc3ccccc23)C2=C1CC(c1ccccc1)CC2=O (centres undefined)	Pf growth 48h 9.3µM, Pf growth 96h inconclusive, HCV inhibitor inconclusive
Cc1cc(NC(=O)CCC(=O)N(c2ccc(F)cc2)C(C(=O)NC2CCCC2)c2ccccc2)no1 (centres undefined)	Pf growth 48h inconclusive, Pf growth 96h inconclusive
CC(=O)c1ccccc1OCCOc1ccccc1C(C)=O	Pf growth 48h inconclusive, Pf growth 96h inconclusive
COc1ccccc1NC(=O)COc1ccc(C(=O)NCc2ccccc2)cc1OC	Pf growth 48h 13µM, Pf growth 96h inconclusive, HCV inhibitor inconclusive
O=C(NNC(=O)[C@H]1CC=CC[C@H]1C(=O)O)c1ccc(Cl)cc1Cl	none
CCOc1ccc(Nc2ccnc3cc(Cl)ccc23)cc1	none
COc1ccc(C(=O)NCC(=O)NCC2(N(C)C)CCCCC2)cc1OC	Pf growth 96h inconclusive (no result: Pf growth 48h)
COc1ccc(/C=C2\Sc3ccc(C(=O)N4CCCC4)cc3N(C)C2=O)cc1OC	Pf growth 48h 2.33µM, Pf growth 96h inconclusive
Cc1nnc2ccc(-c3ccc(NC(=O)Cc4cccs4)cc3)nn12	Pf growth 96h 9.3µM
CC(NC(=O)c1cc(Br)cs1)C1CCCO1 (centres undefined)	Pf growth 96h 13µM
O=C(O)C1C2C=CC(C2)C1C(=O)NCCCN1CCOCC1 (centres undefined)	Pf growth 96h 11.7µM
Nc1nc2nc[nH]c2c(=O)[nH]1	Pf growth 48h inconclusive, Pf growth 96h inconclusive, HCV inhibitor 5.01µM
COc1ccc(CCNC(=O)Cn2nnc(C(=O)Nc3cc(C)ccc3C)c2N)cc1OC	Pf growth 96h inconclusive, HCV inhibitor inconclusive
CC(=O)c1ccc(N2CCN(C(=O)c3cccs3)C(C)C2)c(F)c1 (centres undefined)	none
Cc1cc(-c2n[nH]c(=S)n2/N=C/C(Cl)=C/c2ccccc2)n[nH]1	Pf growth 96h inconclusive
Cc1ccc(CN2C(=O)C(C)Nc3ncnc(N4CCOCC4)c32)cc1 (centres undefined)	Pf growth 48h 10µM, Pf growth 96h 12µM
CCS(=O)(=O)c1ccc2oc(Nc3ccc(C(C)(C)C)cc3)nc2c1	Pf growth 48h inconclusive, HCV inhibitor inconclusive
CCN(Cc1ccccc1)CC(O)COC(c1ccc(OC)cc1)c1ccc(OC)cc1 (centres undefined)	Pf growth 48h 15µM, Pf growth 96h 9.3µM, HCV inhibitor inconclusive
CCOc1ccc(CCNC(=O)COn2nnc3ccc(S(=O)(=O)N4CCOCC4)cc32)cc1OCC	Pf growth 48h inconclusive, Pf growth 96h 9.3µM, HCV inhibitor inconclusive
COc1ccccc1NS(=O)(=O)c1cc(NC(=O)CCNC(C)=O)ccc1N1CCCCC1	Pf growth 48h inconclusive, Pf growth 96h 10.4µM, HCV inhibitor inconclusive
COC(=O)c1cc(NC(=O)Nc2cccc(Cl)c2)ccc1Cl	Pf growth 48h 9.3µM, Pf growth 96h 15µM, HCV inhibitor 10µM
CCOC(=O)C1CCN(CC(=O)Nc2cc(S(=O)(=O)N3CCCCC3)ccc2Cl)CC1	Pf growth 48h 12µM, Pf growth 96h inconclusive, HCV inhibitor inconclusive
CCOc1ccc(CCNC(=O)c2ccc3c(c2)NC(=O)C2CCCN32)cc1OCC (centres undefined)	Pf growth 48h 5.2µM, Pf growth 96h 9.3µM (no result: AMA1-RON2 inh, HCV inhibitor)
COc1cc(C(=O)NCC2(N(C)C)CCCCC2)ccc1OCc1ccccc1	Pf growth 48h inconclusive, Pf growth 96h 9.3µM, HCV inhibitor inconclusive
CC(C)C1O/C(=N/C(=O)Nc2ccc(Cl)c(Cl)c2)NC1=O (centres undefined)	Pf growth 48h 12µM, Pf growth 96h inconclusive, HCV inhibitor inconclusive
Cc1cc(OCc2nc(-c3ccncc3)no2)cc(C)c1Cl	Pf growth 48h inconclusive
COCCn1c(=NC(=O)CCS(=O)(=O)c2ccccc2)sc2cc(C(=O)OC)ccc21	none
Cc1cc(N2CCCCC2)nc2ccc(NC(=O)c3ccc(Br)o3)cc12	HCV inhibitor 4µM (no result: Pf growth 48h, Pf growth 96h)
C=CCNC(=O)CN1C(=O)C2C3c4ccccc4C(c4ccccc43)C2C1=O (centres undefined)	none
O=C(NC(=S)NC12CC3CC(CC(C3)C1)C2)c1ccc(F)cc1	none (no result: Pf growth 48h, Pf growth 96h)
Cc1cc(Cl)ccc1OC(C)C(=O)Nc1cnn(CCCC(=O)O)c1 (centres undefined)	none
